A word on the inhibition: it is how much of the control response was suppressed.

SMILES strings stand for the structures. A number with no mark means an inactive call. Calls of active or inactive are those of the source.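 The calls were made as follows: active = blocks over 70% of labeled estradiol binding at 10 µM, or over a set limit at 100 nM; inactive = the rest.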

We go through 38 compounds from PubChem BioAssay AID1210 (NMMLSC, 2008).

In the assay the target is Estrogen receptor beta (Homo sapiens) (UniProt Q92731). In words: displacement of fluorescent estrogen from ERbeta – cell-based, Cos7 ERbeta-GFP, flow cytometry, primary screen (AID 1210).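 Also: 0% = DMSO vehicle wells and 100% = complete loss of labeled estradiol signal.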 As to conditions: fluorescent estrogen binding, at 10 µM, hits give high values. Background: A flow cytometer gives signals particle by particle.
Chain of Estrogen receptor beta (Homo sapiens) (Q92731 whole entry, looked up): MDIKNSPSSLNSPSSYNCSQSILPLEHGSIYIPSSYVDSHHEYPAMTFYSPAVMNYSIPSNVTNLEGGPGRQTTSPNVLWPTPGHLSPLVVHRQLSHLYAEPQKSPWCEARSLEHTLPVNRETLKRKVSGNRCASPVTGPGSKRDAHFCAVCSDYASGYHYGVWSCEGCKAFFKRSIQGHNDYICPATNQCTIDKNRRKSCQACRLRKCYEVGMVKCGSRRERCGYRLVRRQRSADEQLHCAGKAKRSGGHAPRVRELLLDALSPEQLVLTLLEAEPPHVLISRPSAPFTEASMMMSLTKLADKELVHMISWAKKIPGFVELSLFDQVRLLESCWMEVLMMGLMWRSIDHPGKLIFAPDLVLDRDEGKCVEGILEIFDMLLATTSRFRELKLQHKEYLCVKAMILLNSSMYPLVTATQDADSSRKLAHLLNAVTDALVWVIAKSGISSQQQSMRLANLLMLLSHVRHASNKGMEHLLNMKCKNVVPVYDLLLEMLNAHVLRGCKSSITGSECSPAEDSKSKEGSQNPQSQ
On to `COc1cc([N+](=O)[O-])cc2c1N[C@@H](c1ccc(C(=O)O)cc1)[C@H]1CC=C[C@@H]21`, for which the inhibition was 42%. The result for `Cc1oc2ccc(OCC#N)cc2c1C(=O)OC(C)C` reads 14%; that for `COc1ccc2[nH]c3c(c2c1)CCNC3=O`, 17%. For the compound `CCOC(=O)N1CCc2[nH]c3ccc(C)cc3c2C1`, the inhibition was 9%.

For the compound `CCCC1Nc2ccc(C(=O)O)cc2C2C=CCC12` (stereo not drawn), the inhibition was 44%. The result for `Cc1nc2ccccc2n1-c1cc(C(C)(C)C)c(O)c(C(C)(C)C)c1` reads 16%; that for `COC(=O)c1ccc2c(c1)C1C=CCC1C(c1cccc([N+](=O)[O-])c1)N2` (stereo not drawn), 18%; that for `COc1ccc(-n2c(SCC(=O)Nc3nccs3)nc3sc4c(c3c2=O)CCN(C)C4)cc1`, 41%. On to `O=C(O)c1ccc([N+](=O)[O-])c2c1NC(c1ccccc1)C1CC=CC21` (stereo not drawn), for which the inhibition is 62%. As for `Nc1ccc2nc(-c3ccc(N)c(Cl)c3)[nH]c2c1`, the inhibition is 64%. On to `CCOc1ccccc1-n1nnnc1SCC(=O)NC(=O)NCc1ccco1`, for which the inhibition is 32%. In the case of `COc1cc(C2CC(=O)Nc3c2ccc2ccccc32)cc(Cl)c1O` (stereo not drawn), the inhibition was 19%. `Cc1cc([N+](=O)[O-])c2c(c1C)C1C=CCC1C(c1ccccn1)N2` (stereo not drawn): the inhibition is 0%. `COc1ccccc1NC(=O)c1ccccc1NC(=O)c1cc(Cl)ccc1NC(=O)c1ccco1`: the inhibition is 77% (active). As to `O=c1cc(-c2ccc(O)c(-c3c(O)cc(O)c4c(=O)cc(-c5ccc(O)cc5)oc34)c2)oc2cc(O)cc(O)c12`, the inhibition was 76% (active). Regarding `CC(=O)Oc1ccc(C2Nc3c(C(=O)O)ccc([N+](=O)[O-])c3C3C=CCC32)cc1` (stereo not drawn), the inhibition was 56%.

In the case of `CC1CCCC(C)N1Cc1c(O)ccc2c3c(c(=O)oc12)CCC3` (stereo not drawn), the inhibition is 21%. On to `N#Cc1c(NCCN)nc(NCc2ccccc2)c2c1CCN(Cc1ccccc1)C2`, for which the inhibition was 42%. The result for `Cc1nc2cc(-c3ccsc3-n3c(C)ccc3C)[nH]n2c(=O)c1Cl` reads 47%; that for `O=C(NC1CC1)c1ccc2c(c1)C1C3CCC(C3)C1C(c1ccccc1)N2` (stereo not drawn), 0%.

Consider `COc1ccc(C(N)CCc2ccc(C)o2)cc1` (stereo not drawn), for which the inhibition is 38%. Take `CCOC(=O)COc1cc2oc(=O)c3c(c2cc1CC)CCCC3`: the inhibition is 23%. In the case of `Cc1c(O)ccc2c3c(c(=O)oc12)CCCC3` it was 28%; in that of `COc1ccc(C2Nc3ccccc3C(=O)N2c2ccc(C)cc2)cc1COc1ccccn1` (stereo not drawn), 44%; in that of `CCCCCCc1cc2c3c(c(=O)oc2cc1OCC(=O)O)CCCC3`, 7%. For the compound `COc1cc([N+](=O)[O-])cc2c1NC(c1ccc(Cl)cc1)C1CC=CC21` (stereo not drawn), the inhibition was 1%. On to `COc1ccccc1C(=O)Nc1nc(-c2cccs2)c(NC(C)=O)s1`, for which the inhibition was 40%. As for `COC(=O)c1ccc(OCc2c(C)noc2C)cc1`, the inhibition was 0%. The result for `CCOc1cc2c(cc1OCC)C(C1CCCCC1)NCC2` (stereo not drawn) reads 12%. Consider `Cn1c(C(=O)Nc2ccc3c(c2)OCO3)cc2c(=O)n(C)c3ccccc3c21`, for which the inhibition was 42%. In the case of `CC1(C)C=C(c2ccc(O)cc2)CC(C)(C)N1`, the inhibition is 43%. As for `Cn1c(-c2ccc(N)cc2)nc2ccccc21`, the inhibition is 24%. Take `CN(C)S(=O)(=O)N(CC(=O)N(Cc1ccccc1)Cc1ccccc1)c1ccccc1`: the inhibition is 66%.

On to `O=C(O)c1ccc2c(c1)-c1nc3ccccc3n1C2=O`, for which the inhibition is 0%. As to `CC1(C)CC(=O)C=C(NC2CC(C)(C)NC(C)(C)C2)C1`, the inhibition was 2%. `O=C1CC(c2ccc3c(c2)OCO3)c2ccc3ccccc3c2N1` (stereo not drawn): the inhibition is 19%. In the case of `CCOc1ccc(NS(=O)(=O)c2ccc3c(c2)[C@H]2C=CC[C@H]2[C@@H](c2cccc([N+](=O)[O-])c2)N3)cc1` it was 0%; in that of `CC(C)C1CC(CCNCc2ccc3c(c2)OCO3)(c2ccccc2)CCO1` (stereo not drawn), 45%.
